# Only some compounds are listed: those with a hit (about 7.8% of all), similar ones and a draw of the others.
# Vaccinia Venus = inhibitors of vaccinia virus (Venus reporter); Vaccinia virus Venus reporter expression, fluorescence; Potency, µM (highest dose often 36.5 µM), without a hit: at the highest dose activity change, negative = inhibition, usual class: inhibitors; 330,000 compounds, 0.46% hits; AID 720580; calls by dose curve; tested in A549 cells; note: potency is the fitted concentration of half-maximal effect; nearly all actives have a fitted effect of over 30% in size
# HCV inhibitor = blocks hepatitis C virus. Potency, µM (series often up to 41.8 µM), for inactives: top-dose activity change, negative = inhibition, most hits filed as inhibitors. AID 651820. Huh7.5.1 HCVcc-Cre infection, luciferase reporter, 44 h. 340,000 compounds, 3.4% hits; active = well fitted inhibition curve with a large enough effect; inconclusive = small, poorly fitted or top-dose-only effect, or another doubt; inactive = no such curve, though single readings can be large or run the other way; note: potency is the fitted concentration of half-maximal effect
#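 Luciferase read-out (15 sec integration) after a 15 min room-temperature substrate step quantifies HCVcc-Cre infection. Cells, 1,000 per well, had compound added 4 h post-plating, then virus at ~0.5 moi, and were cultured 44 h.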
# HCMV inh = blocks human cytomegalovirus replication; activity change, negative = inhibition, % at 57.5 µM; HFF cells, HCMV-luciferase reporter, 72 h; active compounds read low; 410,000 compounds, 4.5% hits; in the data active = activity change below about -60%; inconclusive = no clear call, values can overlap the other calls; inactive = above about -39%
#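 HFF cells seeded 16 h at 37C, treated with compounds, infected with luciferase-reporter HCMV at MOI 1 PFU/cell; luciferase read at 72 h post infection, normalized to buffer-only and Salinomycin controls.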
# Vaccinia mCherry = inhibitors of vaccinia virus infection (mCherry reporter signal) | AID 720579 | 310,000 compounds, 0.63% hits | Vaccinia virus mCherry reporter infection, fluorescence | Potency, µM (titrated, usually from 36.5 µM), for the others: top-dose activity change, negative = inhibition, usual class: inhibitors; calls by dose curve; tested in A549 cells; note: potency is the fitted concentration of half-maximal effect; nearly all actives have a fitted effect of over 35% in size
# MARV entry inh = blocks Marburg virus binding to or entry into cells. Marburg virus pseudotyped entry inhibition, cell reporter. Potency, µM (highest dose often 37.8 µM), for the others: at the top dose activity change, negative = inhibition, usual class: inhibitors. 300,000 compounds, 1.8% hits. AID 540276; calls by dose curve; tested in HEK293 cells; note: potency is the fitted concentration of half-maximal effect
# Lassa entry inh = inhibitors of Lassa virus binding or cell entry; Lassa virus pseudotype entry inhibition, cell reporter; Potency, µM (titrated, usually from 37.9 µM), for the others: top-dose activity change, negative = inhibition, hits mostly inhibitors; 300,000 compounds, 1.2% hits; calls by dose curve; tested in HEK293 cells; note: potency is the fitted concentration of half-maximal effect; nearly all actives have a fitted effect of over 50% in size
# Active calls of the source: *; i = inactive; ? = inconclusive; . = not tested or not shown; [ ] = remark or other dose. % is set by controls: 0 for no effect and ±100 for the full control effect.
SMILES,Vaccinia Venus,HCV inhibitor,HCMV inh,Vaccinia mCherry,MARV entry inh,Lassa entry inh
COc1cccc(-c2cnc3c(NC=O)cc(-c4ccccc4Oc4ccccc4)cn23)c1,-7.4%,.,-36.5,20.0%,.,.
COc1ccc(OC)c(CNC(=O)CCCn2c(=O)c3cccn3c3cccnc32)c1,-16.8%,.,-9.1,-15.1%,25.7%[46.1 µM],-7.4%[46.1 µM]
COc1ccc(OC)c(NC(=O)c2ccc(OCC(=O)N3CCOCC3)c(OC)c2)c1,-9.9%,-11.0%,19.1,-0.5%,12.5%[46.1 µM],-1.4%
C=CC[C@@H](Cc1ccc(F)cc1)C(=O)OC[C@@H]1CCCN1C(=O)[C@H](CC=C)CC(=O)N(CCO)Cc1ccccc1,?,1.41µM*,-35.8,-16.2%,.,.
CCOc1ccccc1NC(=O)CSc1nnc(N)s1,-18.9%,.,9.3,-10.8%,22.1%[46.1 µM],12.0%[46.1 µM]
Cc1ccc(Cl)cc1NC(=O)N1CCC2(CC1)Oc1ccccc1C(=O)N2Cc1ccccc1F,-9.7%,.,15.1,i,-1.6%[46.1 µM],.
Cc1ccc(N(C(=O)c2csnn2)C(C(=O)NC2CCCC2)c2ccccn2)c(C)c1 (stereo not given),-4.3%,-4.9%,-13.9,2.4%,-13.4%[46.1 µM],.
COc1ccc(-c2cc(-c3ccccc3)nc(NN)n2)cc1OC,-7.5%,?,28.1,?,?,?
COc1ccc(CN(Cc2ccco2)C(=O)COc2ccc(Cl)cc2C)cc1,0.9%,.,42.4,0.7%,8.7%[46.1 µM],-2.5%[46.1 µM]
C#CCOCCOCCOCCNc1nc(N2CCN(C(=O)CCCCCCCCCCNC(=O)[C@H]([C@@H](C)CC)n3cc(CCCCCN)nn3)CC2)nc(N2CCN(C(=O)CCCCCCCCCCNC(=O)[C@H](CCCCN)n3cc(CCCC(=O)O)nn3)CC2)n1,?,11.2µM*,.,?,.,.
O=C(O)CCn1c(=O)c2ccccc2c2ccccc2c1=O,-9.2%,13.4%,-101.0*,-13.6%[1.46 µM],4.6%,0.5%
Cc1ccc(CNC(=O)CCCn2c(=O)c3ccccc3n(Cc3ccc(Cl)cc3)c2=O)cc1,-14.9%,.,6.5,-19.6%,0.3%[46.1 µM],13.8%[46.1 µM]
CCCCOC(=O)c1cccc(NC(=O)/C=C/c2ccccc2Cl)c1,-22.2%,.,-95.3*,-20.7%,.,-27.7%[46.1 µM]
COc1ccc(-c2nc(SCC(=O)Nc3ccc4c(c3)OCO4)c(-c3ccc(OC)cc3)[nH]2)cc1,?,.,-90.4*,?,6.6%[46.1 µM],0.2%[46.1 µM]
CCOC(=O)c1cnc(SCc2nc(N)nc(Nc3ccc(C)cc3)n2)nc1N,?,-10.6%,-87.8*,?,-26.3%,?
O=c1[nH]c(SCCOc2cccc3ccccc23)nc2ccccc12,-2.9%,5.4%,?,-3.8%,2.82µM*,?
COc1cc(C=C2CCCC(=Cc3ccc(OCC4CO4)c(OC)c3)C2=O)ccc1OCC1CO1 (stereo not given),?,.,-67.9*,?,.,.
CCOC(=O)N1CCC(NC(=O)c2cnn(-c3cccc(C)c3)c2-n2cccc2)CC1,-11.7%,.,0.0,-9.5%,.,-19.0%[46.1 µM]
COc1ccc2c(c1)[C@@H](NC(=O)c1c(C)noc1C)[C@H](C)[C@@H](c1ccccc1)N2Cc1cccc(F)c1,.,.,-4.1,.,.,.
CCOC(=O)c1cnc(SCc2nc(N)nc(Nc3ccccc3OC)n2)nc1N,.,.,55.7,.,1.6%,.
O=C(CN1C(=O)NC(Cc2c[nH]c3ccccc23)C1=O)Nc1cccc(S(=O)(=O)N2CCCC2)c1 (stereo not given),3.2%,?,53.1,-28.8%,-21.5%,-7.8%
Cc1ccc(NC(=O)Cn2c(-c3nonc3N)nc3ccccc32)cc1Cl,-10.2%,.,69.9,-4.3%,?,?
FC(F)(F)c1cccc(NC(=S)NCc2ccccc2)c1,?,-10.8%,-72.6*,.,0.1%,?
COc1ccccc1-c1cc(C(F)(F)F)nc(S(=O)(=O)CCCC(=O)O)n1,.,27.7%,-14.1,.,?,7.3%
CCC(=O)NC(c1ccc(OC)cc1)c1cc(Cl)c2cccnc2c1O (stereo not given),?,2.51µM*,33.9,?,2.24µM*,2.82µM*
SMILES,Vaccinia Venus,HCV inhibitor,HCMV inh,Vaccinia mCherry,MARV entry inh,Lassa entry inh
CCOc1ccc(C(=O)c2cnc3ccc(Cl)cc3c2S(=O)(=O)c2ccc(C)cc2)cc1,-10.2%,.,11.8,-14.1%,?,.
c1ccc(-c2nnc(CN3CCCc4ccccc43)o2)cc1,-6.1%,?,60.9,-13.1%,?,2.3%
Cc1ccc(C)c(NC(=O)Cc2nc(CNCC(C)C)cs2)c1,-9.2%,7.2%,-13.3,-17.6%,7.94µM*,-0.4%
CCCN1C(=O)c2ccccc2NC1c1ccc(OC)c(COc2ccc([N+](=O)[O-])c(C)c2)c1 (stereo not given),-20.4%,.,.,14.2%,.,.
CCc1ccccc1NC(=O)CN1CCN(C(=O)CNC(=O)Cc2cccc3ccccc23)CC1,.,11.2µM*,-23.8,.,.,.
O=C(CCCC(=O)N(c1ccc2c(c1)OCCO2)C(C(=O)NC1CCCCC1)c1ccc(Cl)cc1)Nc1ccccn1 (stereo not given),-2.7%,12.6%,-68.7*,-4.6%,?,?
COc1ccc(S(=O)(=O)N(C)C[C@H]2Oc3c(NC(=O)Nc4ccc(C(F)(F)F)cc4)cccc3C(=O)N([C@H](C)CO)C[C@@H]2C)cc1,10µM*,?,.,?,.,.
Cc1ccc(CNC(=O)Nc2cc(C(=O)NCc3ccc(C(C)C)cc3)ccc2N2CCCC2)cc1,-28.4%,.,2.4,-15.5%,.,17.1%[46.1 µM]
COc1ccccc1-c1nnc(C2CCN(S(=O)(=O)c3ccc(F)c(C)c3)CC2)o1,-23.3%,.,-18.9,-22.7%,?,-22.7%[46.1 µM]
CN1C(=O)C(C)(C)c2cc(S(=O)(=O)N3CCCC(C(=O)Nc4ccc(Cl)cc4)C3)ccc21 (stereo not given),?,11.2µM*,?,?,.,.
CC1CN=C(c2ccc(Cl)cc2)c2c3ccccc3[n+]([O-])n21 (stereo not given),.,.,31.1,.,.,.
O=C1C(=C2SCCCS2)CC/C1=C\c1ccc(F)cc1,-7.3%,0.1%,-91.0*,-12.7%,2.51µM*,1.12µM*
O=C(O)CCC(NC(=O)c1ccc(Cl)cc1)C(=O)O (stereo not given),8.6%,2.1%,18.2,i,2.4%[46.1 µM],5.6%
CC(=O)N1CCC(C(=O)N2c3ccccc3N=C(c3ccc(C(F)(F)F)cc3)C2C(=O)NC(C)C)CC1 (stereo not given),-8.2%,.,19.8,?,.,.
CCOc1ccc(N(C)S(=O)(=O)c2cc(-c3cc(C)no3)ccc2CC)cc1,-13.4%,?,-90.0*,-15.9%,?,?
COc1ccc(C2C(C(=O)Nc3cc(OC)c(OC)c(OC)c3)c3ccccc3C(=O)N2C)cc1 (stereo not given),?,-24.1%,-65.9*,-9.0%,?,?
N#Cc1nc(COc2ccc(-c3ccccc3)cc2)oc1NCCCN1CCOCC1,?,?,-20.4,-10.7%,?,?
CCn1c(C)cc(C(=O)COC(=O)c2ccccc2[N+](=O)[O-])c1C,-9.6%,-27.0%,.,-29.3%,?,0.316µM*
COc1ccc(CCC(=O)Nc2ccc(Cl)c(S(=O)(=O)N3CCCC3)c2)cc1,-21.2%,5.62µM*,-102.5*,i,.,.
O=C(Nc1nnc(SCC(=O)N2CCCc3ccccc32)s1)c1cccc2ccccc12,-13.7%,12.0%,-37.9,-14.6%,2.7%,-4.3%

# Screening data deposited in PubChem BioAssay by National Center for Advancing Translational Sciences (NCATS).
